PubChem BioAssay (EPA / NIEHS)
Records with an inconclusive call do not appear. The source made the active and inactive calls. Rule for the calls, unless noted: active = hit-call score of the fitted dose curve at least 0.9, where 1 is the maximum; inactive = score below 0.9.

Key:
[1] = CCTE_Shafer_MEA_dev_firing_rate_mean: CCTE's Neural Network Formation Assay for Mean Firing Rate, Shafer Lab (AID 2284031)
Method in brief: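 Extracellular spike frequency, AUC over DIV 5–12 recordings, in rat cortical neuron MEA cultures dosed from plating; loss direction vs DMSO.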

[2] = CCTE_Shafer_MEA_dev_per_burst_spike_percent: CCTE's Neural Network Formation Assay for Percent of Spikes in a Burst, Shafer Lab (AID 2284032)
Method in brief: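 Value is trapezoidal AUC over recordings on days 5, 7, 9 and 12 of the well-mean fraction of spikes falling in single-electrode bursts; rat cortical cultures exposed continuously from plating, treatment renewed DIV 5 and 9, fitted downward against DMSO.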

[3] = CCTE_Shafer_MEA_dev_burst_rate: CCTE's Neural Network Formation Assay for Burst Rate, Shafer Lab (AID 2284042)
Method in brief: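 Developmental network assay measuring how 12-day exposure of rat cortical neuron cultures alters bursting on extracellular MEA recordings. Values are AUC of well-mean burst rate across four recording days, relative to DMSO vehicle.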

[4] = CCTE_Shafer_MEA_dev_bursting_electrodes_number: CCTE's Neural Network Formation Assay for Number of Bursting Electrodes, Shafer Lab (AID 2284043; active = hit-call score of the fitted dose curve at least 0.9, where 1 is the maximum)
Method in brief: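 Number of electrodes reaching ≥1 burst every 2 min was recorded at DIV 5, 7, 9 and 12 and collapsed as trapezoidal area under the curve. Cultures were rat cortical neurons on MEA plates, dosed continuously from plating with medium and treatment refreshed on DIV 5 and 9.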

[5] = CCTE_Shafer_MEA_dev_per_burst_interspike_interval: CCTE's Neural Network Formation Assay for Burst Interspike Interval, Shafer Lab (AID 2284044)
Method in brief: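 Neurons from rat cortex plated onto PEI-coated MEA wells with laminin […] at 1.5 x 10^5 cells/well, then treated from day 0. Media and compound fully replaced on DIV 5 and 9. Extracellular spontaneous firing recorded four times; interspike interval per burst summarised as AUC.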

[6] = CCTE_Shafer_MEA_dev_interburst_interval_mean: CCTE's Neural Network Formation Assay for Mean Interburst Interval, Shafer Lab (AID 2284046);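 note: well-mean interburst interval of bursting electrodes as AUC over four recording days; curve fitted for decrease in interburst interval relative to DMSO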
Method in brief: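 Network formation assay in primary rat cortical cultures, exposed from DIV 0 to 12. Mean interburst interval per well, integrated as AUC over four recordings.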

[7] = CCTE_Shafer_MEA_dev_inter_network_spike_interval_mean: CCTE's Neural Network Formation Assay for Mean Inter-network Spike Interval, Shafer Lab (AID 2284047)
Method in brief: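 Compound was given at plating to primary rat cortical neurons and renewed with full medium changes on DIV 5 and 9. Extracellular activity was recorded on days 5, 7, 9, 12; AUC values were fitted for loss relative to DMSO control.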

[8] = CCTE_Shafer_MEA_dev_network_spike_number: CCTE's Neural Network Formation Assay for Number of Network Spikes, Shafer Lab (AID 2284048);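 note: synchronized bursts across electrodes counted on days 5 7 9 12 and integrated as AUC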
Method in brief: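 Number of network spikes (coordinated firing across electrodes) recorded on days 5, 7, 9 and 12 and summarised as area under the curve. Rat cortical cultures on MEA, continuous compound exposure with full medium/treatment exchange at DIV 5 and 9.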

[9] = CCTE_Shafer_MEA_dev_network_spike_peak: CCTE's Neural Network Formation Assay for Mean Number of Electrodes in Network Spike, Shafer Lab (AID 2284049)
Method in brief: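 Rat cortical primary culture, 1.5 x 10^5 cells/well, 48-well MEA (16 electrodes/well). Dosing day 0 through DIV 12, full media/compound exchange DIV 5, 9. AxIS adaptive spike detection; AUC over days 5/7/9/12; loss-of-signal vs DMSO.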

[10] = CCTE_Shafer_MEA_dev_network_spike_duration_std: CCTE's Neural Network Formation Assay for Standard Deviation of Network Spike Duration, Shafer Lab (AID 2284052);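 note: area under curve of spike duration SD across recording days 5 to 12; hits are decreases in network spike duration SD versus DMSO vehicle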
Method in brief: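 Developing networks of rat cortical neurons were exposed over twelve days in vitro on 48-well MEA plates. Trapezoidal AUC of recordings (DIV 5–12) was analysed for signal loss relative to DMSO vehicle.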

[11] = CCTE_Shafer_MEA_dev_per_network_spike_spike_number_mean: CCTE's Neural Network Formation Assay for Mean Number of Spikes in a Network Spike, Shafer Lab (AID 2284053)
Method in brief: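 First, rat cortical cells (1.5 x 10^5/well) were seeded onto MEA wells; second, dosing began at plating and was refreshed on DIV 5 and 9; finally, network-spike spike counts across DIV 5–12 were summarized as AUC.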

[12] = CCTE_Shafer_MEA_dev_per_network_spike_spike_percent: CCTE's Neural Network Formation Assay for Percent of Spikes in a Network Spike, Shafer Lab (AID 2284054)
Method in brief: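 Metric: fraction of spikes falling in a 0.05 s window at network-spike peaks. Recordings were made on days 5, 7, 9 and 12 and collapsed by trapezoidal AUC. Cultures were rat cortical neurons on MEA plates, dosed continuously from plating, re-dosed at media changes.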

[13] = CCTE_Shafer_MEA_dev_AB: CCTE's Alamar Blue Assay for Cytotoxicity in the Neural Network Formation Assay, Shafer Lab (AID 2284083; active = hit-call score of the fitted dose curve at least 0.9, where 1 is the maximum;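 note: resazurin reduction fluorescence as viability of cultured neurons; twelve days of exposure from plating with re-dosing on DIV 5 and 9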)
Method in brief: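 Cytotoxicity companion to the developmental MEA: primary rat cortical neurons, 12-day exposure starting day 0, compound refreshed DIV 5 and 9; resazurin fluorescence, fitted against DMSO vehicle.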

[14] = UKN2_HCS_IMR90_neural_migration: University of Konstanz (UKN) Leist Lab Neural Crest Cell Migration Assay in human induced IMR90 Pluripotent Stem Cells (UKN2) (AID 2284204); conditions: actives raise or lower the signal
Method in brief: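 High-content imaging of calcein-AM and Hoechst stained cells quantifies migration into a stopper-defined gap after 24 h compound exposure. Neural crest cells from IMR90 iPSC migrated 24 h in EGF/FGF N2-S medium before dosing; DMSO baseline.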

[15] = IUF_NPC1b_proliferation_BrdU_72hr: Leibniz Research Institute for Environmental Medicine (IUF) 72-hour Neural Progenitor Cell Bromodeoxyuridine (BrdU) Proliferation Assay (NPC1b) (AID 2284207)
Method in brief: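 Human fetal cortex-derived (GW 16-19) neural progenitor spheres, 0.25-0.35 mm, one per well in EGF/FGF proliferation medium, exposed to compound for 72 h at 37C, pH 7.2-7.6. BrdU incorporation over the final 16 h read by luminescence ELISA, relative to DMSO.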

[16] = IUF_NPC1a_proliferation_area_72hr: Leibniz Research Institute for Environmental Medicine (IUF) 72-hour Neural Progenitor Cell Proliferation Area Assay (NPC1a) (AID 2284208)
Method in brief: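 Spheres of 0.3 mm are plated singly in growth-factor medium and exposed from day 0. After three days at 37C and 5% CO2, sphere area is measured by phase contrast imaging, with activity referenced to DMSO.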

[17] = IUF_NPC1_viability_72hr: Viability Assessment at 72 hours in the Leibniz Research Institute for Environmental Medicine (IUF) Neural Progenitor Cell Proliferation Assay (NPC1) (AID 2284209)
Method in brief: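 Three-day continuous exposure of human neural progenitor spheres under EGF/FGF-driven proliferation; cell viability scored by alamar blue signal versus DMSO.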

[18] = CCTE_Mundy_HCI_Cortical_Synap_Neur_Matur_NeuriteSpotCountPerNeuriteLength: CCTE's Synaptogenesis and Neurite Maturation Assay in rat cortical cells for Neurite Spot Count per Neurite Length, Mundy Lab (AID 2284210)
Method in brief: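 Synaptophysin spots per unit neurite length, measured by automated imaging of MAP2/synaptophysin/Hoechst-stained neurons. Cultures from rat cortex received chemical at DIV 7 with media change through DIV 12; glial growth arrested by AraC at DIV 5; DMSO baseline.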

[19] = CCTE_Mundy_HCI_Cortical_Synap_Neur_Matur_BPCount: CCTE's Synaptogenesis and Neurite Maturation Assay in rat cortical cells for Branch Point Count, Mundy Lab (AID 2284211)
Method in brief: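 In this multiplexed morphology assay, cortical cells from rat receive chemicals at DIV 7 and are fixed at DIV 12, then immunostained and imaged; branch points are counted, with DMSO as baseline.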

[20] = CCTE_Mundy_HCI_Cortical_NOG_NeuriteCount: CCTE's Neurite Outgrowth Assay in rat cortical cells for Neurite Count, Mundy Lab (AID 2284212);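 note: cells fixed about two days after chemical exposure began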
Method in brief: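 Rat cortical primary cells; compound added 2 h post-plating, 1/10 dilution of working solution. Anti-betaIII-tubulin/AF488 ICC; ArrayScan neurite count vs DMSO.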

[21] = CCTE_Mundy_HCI_Cortical_NOG_NeuriteLength: CCTE's Neurite Outgrowth Assay in rat cortical cells for Neurite Length, Mundy Lab (AID 2284213)
Method in brief: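 First, rat primary cortical cells were plated and, 2 h later, given test chemical as a 1/10 dilution. Finally, βIII-tubulin immunostaining enabled automated imaging of neurite length.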

[22] = CCTE_Mundy_HCI_Cortical_Synap_Neur_Matur_NeuriteSpotCountPerNeuron: CCTE's Synaptogenesis and Neurite Maturation Assay in rat cortical cells for Neurite Spot Count per Neuron Count, Mundy Lab (AID 2284215)
Method in brief: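 Rat cortical primary cultures; AraC DIV 5 to arrest glia; dosing + media change DIV 7; fixed DIV 12. Anti-MAP2/anti-synaptophysin, Hoechst nuclei; HCI puncta count per neuron, positive fitting direction vs DMSO.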

Measured: AC50

CC(=O)N[C@@H](CC(=O)O)C(=O)O
active: [15] 11.7 µM
inactive: all other assays above
